# PubChem BioAssay (NCI)
# Where “and” joins values, the source holds several entries; their conditions need not be identical. Equal values may be shown once. This is part of a sample that, as a whole, favours compounds with a hit. Of some 83,000 tested, about 20% had one in any assay.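 Cell lines were cultured in 96-well plates, exposed to a single compound concentration, and assessed for percent growth 48 hours later.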 Calls of active or inactive are those of the source. Rule for the calls: active = growth percent below 10; inactive = the rest.
# Assays:
# Test in all cases: NCI-60 one-dose screen, 48 h (100 = growth as untreated, 0 = no growth, -100 = all killed)
# Conditions in all cases: 10 µM unless noted
# RPMI-8226 leukemia = tested on: RPMI-8226 leukemia
# OVCAR-8 ovarian = tested on: OVCAR-8 ovarian
# OVCAR-5 ovarian = tested on: OVCAR-5 ovarian
# OVCAR-4 ovarian = tested on: OVCAR-4 ovarian
# IGROV1 ovarian = tested on: IGROV1 ovarian
# OVCAR-3 ovarian = tested on: OVCAR-3 ovarian
# HS 578T breast = tested on: HS 578T breast
# SK-OV-3 ovarian = tested on: SK-OV-3 ovarian
# NCI/ADR-RES ovarian = tested on: NCI/ADR-RES ovarian
SMILES,growth (RPMI-8226 leukemia),growth (OVCAR-8 ovarian),growth (OVCAR-5 ovarian),growth (OVCAR-4 ovarian),growth (IGROV1 ovarian),growth (OVCAR-3 ovarian),growth (HS 578T breast),growth (SK-OV-3 ovarian),growth (NCI/ADR-RES ovarian)
Cc1cc(N)c2ccccc2[n+]1CCCCCCCCCC[n+]1c(C)cc(N)c2ccccc21,9.49% (active) and -11.6% (active),26.8% (inactive),-58.1% (active),21.2% (inactive) and 19.8% (inactive),4.94% (active) and -18.4% (active),-16.7% (active) and 15% (inactive),34.7% (inactive),,
O=C(O)C1C2CC3C(OC(=O)C31)C2Br (configuration not stated),102% (inactive) and 106% (inactive),97.8% (inactive) and 100% (inactive),103% (inactive) and 100% (inactive),114% (inactive) and 89.8% (inactive),103% (inactive) and 114% (inactive),,93.4% (inactive) and 95.7% (inactive),95.8% (inactive) and 105% (inactive),103% (inactive) and 100% (inactive)
OC(CNc1ccnc2cc(Cl)ccc12)CNc1ccnc2cc(Cl)ccc12,92.6% (inactive),52.5% (inactive),79.5% (inactive),48% (inactive),87.6% (inactive),43.6% (inactive),89% (inactive),113% (inactive),106% (inactive)
CN(C)CCOc1ccc2c(c1)C(=O)/C(=C\c1ncc([N+](=O)[O-])n1C)C2,9.88% (active),1.01% (active),-21.1% (active),-49.1% (active),-47.7% (active),-59% (active),21.1% (inactive),,-1.71% (active)
Cc1cc(C(C)(CC(C)C)c2ccc(O)c(C)c2)ccc1O,86.3% (inactive),91.2% (inactive),113% (inactive),94.8% (inactive),103% (inactive),,129% (inactive),97% (inactive),
NC(N)=N/N=C/c1ccc([N+](=O)[O-])o1,78.7% (inactive),79.7% (inactive),123% (inactive),82.8% (inactive),98% (inactive),83.1% (inactive),105% (inactive),,99.5% (inactive)
CCCCCCCCCCCCCCNCc1ccccc1,34.5% (inactive),87% (inactive),105% (inactive),80.3% (inactive),97.7% (inactive),91.4% (inactive),95% (inactive),97.8% (inactive),79.6% (inactive)
Cc1ccnc2c1ccc1c(C)ccnc12,17.4% (inactive),12.1% (inactive),48.8% (inactive),24.1% (inactive),23.8% (inactive),24.9% (inactive),52.6% (inactive),,
Cc1ccc(N=C=C(c2ccccc2)c2ccccc2)cc1,16.6% (inactive),70% (inactive),113% (inactive),103% (inactive),57.2% (inactive),118% (inactive),91.1% (inactive),112% (inactive),81.2% (inactive)
